Bioassay records deposited in PubChem BioAssay by National Center for Advancing Translational Sciences (NCATS).
Most compounds without a hit are left out; they make up all but 2.7% or so of the library.
HEK293 tox = qHTS of GLP-1 Receptor Inverse Agonists: Cytotox Screen | HEK293 cAMP-luciferase reporter cells, luminescence, 24 h | Potency, µM (titrated, usually from 38.3 µM), without a hit: top-dose activity change, negative = inhibition, usual class: inhibitors | actives 0.13% (n = 410,000) | AID 624418, 2012;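 further: loss of luciferase light is scored as toxicity; on the % scale 0 is the no-effect control and ±100 the full control effect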
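Quantitative HTS format, 1536 wells, 200 cells/uL seeded. Compounds: 23 nL, 24 h, 37 °C. Detection: luciferase reagent, luminescence at 12 min RT; decreased signal taken as cytotoxic.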
GLP1R inv ag = qHTS of GLP-1 Receptor Inverse Agonists (Inhibition Mode) | actives 1.6% (n = 410,000) | AID 624417, 2012 | Potency, µM (doses to about 38.3 µM), without a hit: at the top dose activity change, negative = inhibition, most hits filed as inhibitors | HEK293 GLP-1R CRE-luciferase, luminescence, 24 h; GLP-1R form is constitutively active; further: on the % scale 0 is the no-effect control and ±100 the full control effect; nearly all actives have a fitted effect of over 55% in size
Target sequence (P43220 whole entry, looked up): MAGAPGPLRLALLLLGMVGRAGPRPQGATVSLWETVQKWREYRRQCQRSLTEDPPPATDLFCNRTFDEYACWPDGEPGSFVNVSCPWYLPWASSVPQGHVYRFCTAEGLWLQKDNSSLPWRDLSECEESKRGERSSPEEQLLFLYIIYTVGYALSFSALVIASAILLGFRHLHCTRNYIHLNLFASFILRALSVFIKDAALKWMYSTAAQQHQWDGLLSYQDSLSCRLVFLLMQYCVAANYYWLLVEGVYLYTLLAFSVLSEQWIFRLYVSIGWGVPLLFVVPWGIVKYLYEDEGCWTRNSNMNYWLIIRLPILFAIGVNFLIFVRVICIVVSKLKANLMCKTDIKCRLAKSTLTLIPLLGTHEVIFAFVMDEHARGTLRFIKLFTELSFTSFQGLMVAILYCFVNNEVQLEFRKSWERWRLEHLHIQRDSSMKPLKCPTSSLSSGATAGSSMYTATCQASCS
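Readout was luciferase luminescence, measured 12 min after detection reagent at room temperature. Beforehand, GLP-1R reporter HEK293 cells had sat 12 h, then received compounds for 24 hr at 37 deg C.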
GLP1R ag = qHTS of GLP-1 Receptor Agonists; Potency, µM (top dose mostly 45.6 µM), for the others: at the highest dose activation, most hits filed as activators; Glucagon-like peptide 1 receptor (Homo sapiens), P43220; HEK293 GLP-1R CRE-luciferase, luminescence, 4-6 h; cells express a hypersensitive GLP-1R form; actives 0.007% (n = 380,000); AID 624172, 2012; further: % of control where 0% means no effect
BRCA1 expr act = qHTS Assay to Identify Small Molecule Activators of BRCA1 Expression | MCF7-BRCA1-FFLuc reporter, luminescence, 48 h; response scale: scaled: vehicle 0%, 10 µM genistein 100% | Potency, µM (top dose mostly 46.1 µM), for the others: top-dose activation, usual class: activators | actives 1.1% (n = 380,000); further: nearly all actives have a fitted effect of over 80% in size
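MCF7-BRCA1-FFLuc cells, 2000/well in phenol-red-free MEM, attached 2 h then treated 48 h at 37 C. Luciferase luminescence read 15 min after reagent; normalized to genistein maximum activation (10microM) and DMSO, concentration-response fitted.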
Integrin act MD = qHTS for Activators of Integrin-Mediated Alleviation for Muscular Dystrophy; alpha7betagal myoblasts, beta-gal FDG fluorescence, 48 h; Potency, µM (series often up to 38.3 µM), without a hit: at the top dose activation, most hits filed as activators; actives 0.064% (n = 350,000); AID 624291, 2012;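 further: 100% = response of the positive control SU9516; nearly all actives have a fitted effect of over 60% in size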
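Alpha7betagal+/- myoblasts (passage 13) were plated 16-24 hr, then exposed to compounds (1:260 dilution of DMSO stock) for 48 hours at 37C. After MPER lysis, β-galactosidase reporter activity was read as FDG fluorescence (ex 480/em 540) after 30 minutes.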
The depositor's hits bear a star; ? = inconclusive; · = no result given; [ ] = dose if it differs, or a comment. The call rests on the fitted dose curve; in most records, active means well fitted curve in the direction sought with a large enough effect; inconclusive means small, poorly fitted or top-dose-only effect, or another doubt; inactive means no such curve, though single readings can be large; an effect the other way counts as inactive or inconclusive. Potency means the concentration at half of the fitted maximal effect.

SMILES | HEK293 tox | GLP1R inv ag | GLP1R ag | BRCA1 expr act | Integrin act MD
CCCOc1ccccc1C1C(C(=O)Nc2ccccc2)=C(C)Nc2nnnn21 (stereo not given) | ? | 8.9µM* | · | · | ·
COc1ccc(OCC(=O)Nc2ccc(-c3nc4cc(C)c(C)cc4o3)cc2)cc1 | -5% | 4% | · | -28% | ·
Cc1cc(NC(=O)c2cccn2-c2nnc(N3CCCCC3)s2)ccc1Br | -11% | 10µM* | · | · | ·
COc1ccc(N2CCN(C(CNC(=O)C(=O)NCCC3=CCCCC3)c3ccco3)CC2)cc1 (stereo not given) | ? | 10µM* | -1% | -19% | -24%
Cc1cccc(Nc2nc(N3CCOCC3)nc(N3CCOCC3)n2)c1 | 41% | 5.6µM* | 4% | -52% | -19%
Cc1cccc(/C(N)=N/OC(=O)C23CC4CC(CC(C4)C2)C3)c1 | 4% | -39% | -5% | 10µM* | -14%
COc1ccc(C2=Nn3c(nnc3-c3ccccc3OC)SC2)cc1OCC1CC1 | · | · | 4µM* | -53% | ·
CC1CCCC2(C1)NC(=S)N(c1ccccc1)N2 (stereo not given) | -31% | 5µM* | 3% | -58% | -14%
CCN(CC)C(=O)c1sc2c(c1C)c(=O)n(-c1ccccc1)c(=O)n2CC(=O)Nc1ccc(C)cc1C | -1% | 14% | · | · | ·
CCOc1ccc(C2c3[nH]c4ccccc4c3CCN2C(=O)CSCc2ccc(F)cc2)cc1 (stereo not given) | -12% | 2.8µM* | · | · | ·
Cc1ccc(/C=N/Nc2nc(N3CCCCC3)nc(N3CCCCC3)n2)o1 | -2%[7.66 µM] | -26%[7.66 µM] | 12% | 1% | -49%
CCCCCn1c(C)c2c(OCC)cccc(=O)c2c1C | 3% | 10µM* | 17% | -18% | -6%
CCCN(C(=O)c1c(C)oc2ncnc(N3CCOCC3)c12)c1ccc(Cl)c(Cl)c1 | 45% | 9% | · | · | ·
COc1ccc(OC)c(NC(=O)CN(c2ccc(C)cc2)S(=O)(=O)c2c(C)noc2C)c1 | -23% | 10µM* | 4% | -21% | 8%
COc1cccc(NC(=S)Nc2ccc(O)cc2)c1 | 5% | 10% | -3% | 38% | -34%
COc1ccc(Cc2nc3ccc(C(=O)NCc4cc(Br)ccc4OC)cc3o2)cc1 | 0% | -27% | · | · | ·
CCOc1ccc(NC(=O)C(C)Sc2nnc3cc(C)c4ccccc4n23)cc1 (stereo not given) | 1% | -3% | · | · | ·
COc1ccc2[nH]c3c(N4CC(C)OC(C)C4)ncnc3c2c1 (stereo not given) | -28% | 16% | 13% | -41% | 4%
CC(=O)N1CCCN(Cc2cn(-c3ccc(C)cc3)nc2-c2cccc(C)c2)CC1 | -15% | 10µM* | 24% | 34% | 0%
OCC1(Cc2ccccc2Cl)CCN(C/C=C/c2ccccc2)CC1 | -22% | 10µM* | 6% | -9% | -59%
CCOc1ccc(NC(=O)c2cc3ccccc3cc2OC)cc1 | -12% | ? | 10% | -48% | 5%
CC1(C(=O)Nc2ccccc2Cc2ccccc2)CCN1CCc1ccccc1 (stereo not given) | 6% | 13µM* | -3% | -13% | ·
COc1ccc(-n2c(=O)c3ccccc3n(CC(=O)NCCc3ccccc3)c2=O)c(OC)c1 | -1% | -11% | · | · | ·
Cc1ccc(C)c(S(=O)(=O)NCC(c2ccco2)N2CCc3ccccc3C2)c1 (stereo not given) | -14% | 11µM* | 10% | -32% | -19%
Cc1ccc(CN(C(=O)COc2ccc(C(C)C)cc2)C2CCS(=O)(=O)C2)o1 (stereo not given) | -10% | ? | · | · | ·
SMILES | HEK293 tox | GLP1R inv ag | GLP1R ag | BRCA1 expr act | Integrin act MD
CCC1CCCCN1C(=O)CSc1nnc(-c2ccco2)o1 (stereo not given) | -3% | 6% | -7% | 3.2µM* | 7%
O=C(Cc1cccs1)NCc1cccs1 | 1% | -22% | -8% | 37% | 1%[7.66 µM]
CC(=O)c1c(C)[nH]c(C(=O)Nc2nc(-c3ccc(Cl)cc3)cs2)c1C | -1% | -5% | -5% | -74% | 6%
CCOc1ccc(/C=C/C(=O)Nc2ccc3nc(N(CC)CC)cc(C)c3c2)cc1OC | -25% | ? | · | · | ·
CCOc1ccc(/C=C\C(C)=N\O)cc1 | 5% | 2% | 5% | 2.8µM* | 9%
CSc1ccc(C2c3[nH]c4ccccc4c3CCN2C(=O)CCC2CCCC2)cc1 (stereo not given) | 18% | 2.2µM* | · | · | ·
CCOC(=O)CN1C(=O)C(CC)Oc2ccccc21 (stereo not given) | 1% | -2% | -12% | 1% | 0%[7.66 µM]
C/C(=N/NC(=O)c1cccc(N2CCCC2=O)c1)c1ccncc1 | 0% | -12% | 6% | 8.9µM* | -34%
CCOC(=O)c1cc(-c2ccccc2)n(CC(=O)Nc2ccc(OC)cc2OC)c1C | 22% | 8% | · | · | ·
Cc1ccc(NC(=O)/C=C/c2ccco2)cc1S(=O)(=O)N1CCCCCC1 | -19% | 10µM* | 10% | -32% | -25%
CC(C)N(Cc1nc(-c2ccc(Cl)cc2)no1)C(=O)C(c1ccccc1)c1ccccc1 | 5% | ? | 2% | -18% | 5%
O=C(CCn1ccc2cc(S(=O)(=O)N3CCCC3)ccc21)NCc1ccccc1Br | -2% | -15% | · | · | ·
Cc1cc(C(=O)Nc2ccc([N+](=O)[O-])cn2)cs1 | -18% | 2% | 19% | 3.2µM* | 11%
Nc1nc(-c2ccc3c(c2)OCCO3)cs1 | -11% | 29% | 19% | 81% | -27%
C/C(=N\NC(=O)c1csc(C)c1C)c1ccco1 | -4% | 0% | -8% | -2% | 14%
Cn1c(=O)c2sccc2n2c(CCC(=O)NCc3ccccc3)nnc12 | 1% | -3% | · | · | ·
CC(=O)Nc1cnc(/C=C\CCCO)cn1 | 13% | 26% | 10% | 9% | ·
CCCC(c1nnnn1Cc1ccccc1)N1CCN(c2ccccc2OC)CC1 (stereo not given) | -19% | ? | 5% | -23% | 14%
CC12CCC=CC1=C(C=O)C1C2CCC2(C)C(O)CCC12 (stereo not given) | ? | 11µM* | 8% | -51% | 3%
Cc1ccccc1NC(=O)Cn1nc(-c2ccc(F)cc2)c2cnc3ccccc3c21 | -14% | 7% | · | · | ·
COc1cc(NC(=O)N2CCC3(CC2)Nc2cc(F)ccc2-n2cccc23)cc(OC)c1OC | -21% | ? | · | · | ·
O=c1oc2c(CN3CCOCC3)c(O)ccc2c2ccccc12 | 3% | 22% | 8% | 14µM* | -17%
COc1ccc(/C=C/C(=O)N(CC(C)C)CC(C)C)cc1Br | -2% | 11µM* | 16% | -49% | 2%
O=C(CSc1ccccn1)Nc1ccc2c(c1)OCO2 | 0% | 4% | 5% | 72% | -9%
CC(C)C(NCC(=O)Nc1ccccc1C(=O)NC1CC1)c1ccccc1 (stereo not given) | -19% | 10µM* | 9% | -17% | 1%
COc1ccc(CC(=O)OCC(=O)c2ccc[nH]2)cc1 | -12% | -16% | 1% | -7% | -5%
